# GLD-1 RNA inh – GLD-1/TGE RNA complex disruptors, primary screen, biochemical, fluorescence polarization; 320,000 tested, 0.44% active; purified GLD-1 + fluorescein TGE RNA; Female germline-specific tumor suppressor gld-1 (Caenorhabditis elegans), Q17339; inhibition, % at 5.96 µM;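 active = percent inhibition above a per-plate cutoff, the plate mean of test compounds plus 3 SD, cut at about 30% in these data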;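 note: 0% = DMSO wells with GLD-1 and probe and 100% = wells lacking GLD-1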
# Mcl1 Bid PPI – Mcl-1/Bid binding inhibitors, primary screen, biochemical, TR-FRET, 1536-well; TR-FRET Mcl-1/Bid-Dy647 peptide binding; inhibition, % at 21.7 µM; 220,000 tested, 0.97% active;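 active = compounds that cut the binding signal by more than half at the single screening dose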;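 note: His-tagged Mcl-1 with europium anti-His antibody binding Bid BH3 peptide; 0% = Mcl-1 plus peptide wells and 100% = peptide-only wells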
# Target sequence (Q07820 whole entry, looked up): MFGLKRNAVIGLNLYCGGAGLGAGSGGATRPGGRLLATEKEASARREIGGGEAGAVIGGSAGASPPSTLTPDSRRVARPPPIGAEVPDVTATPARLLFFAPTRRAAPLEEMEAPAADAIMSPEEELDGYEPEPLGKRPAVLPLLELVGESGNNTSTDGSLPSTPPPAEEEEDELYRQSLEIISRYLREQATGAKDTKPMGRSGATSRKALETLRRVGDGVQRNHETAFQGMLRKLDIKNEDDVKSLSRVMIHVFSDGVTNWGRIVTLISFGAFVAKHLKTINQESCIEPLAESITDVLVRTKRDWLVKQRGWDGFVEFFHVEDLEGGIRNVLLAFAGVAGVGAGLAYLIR
# MCL1 BIM primary – inhibitors of MCL1 binding to BIM-BH3, primary screen, biochemical, fluorescence polarization | inhibition, % at 10.9 µM | 320,000 tested, 0.68% active | Induced myeloid leukemia cell differentiation protein Mcl-1 (Homo sapiens), Q07820 | GST-MCL1 / FITC-Bim-BH3 fluorescence polarization;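 active = inhibition above the mean inhibition of all tested compounds plus 3 SD, set per campaign, cut at about 40% in these data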;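 note: 0% = DMSO wells and 100% = unlabeled Bim-BH3 peptide control; higher means more loss of mP so more displacement of Bim peptide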
# BCLXL inh – inhibitors of human Bcl-xL, primary screen, biochemical, fluorescence polarization, HTS. Bcl-2-like protein 1 (Homo sapiens), Q07817. GST-Bcl-xL / FITC-Bim BH3 peptide fluorescence polarization. inhibition, % at 10.9 µM. 320,000 tested, 0.7% active;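 active = inhibition above the mean of all tested compounds plus 3 SD, cutoff set per campaign, cut at about 30% in these data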;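 note: 0% = DMSO wells and 100% = unlabeled Bim-BH3 peptide competitor; inhibitors lower millipolarization by displacing the labeled peptide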
# Target sequence (Q07817 whole entry, looked up): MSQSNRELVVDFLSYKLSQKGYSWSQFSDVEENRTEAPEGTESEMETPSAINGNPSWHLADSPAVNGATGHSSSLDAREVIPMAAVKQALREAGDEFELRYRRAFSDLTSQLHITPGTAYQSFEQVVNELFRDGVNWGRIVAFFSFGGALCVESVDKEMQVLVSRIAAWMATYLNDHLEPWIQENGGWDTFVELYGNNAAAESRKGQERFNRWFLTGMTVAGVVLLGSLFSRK
# Mcl1-Noxa inh – Mcl-1/Noxa binding inhibitors, primary screen, biochemical, TR-FRET, 1536-well. Induced myeloid leukemia cell differentiation protein Mcl-1 (Homo sapiens), Q07820. TR-FRET Mcl-1/Noxa peptide binding, 2 h. inhibition, % at 21.7 µM. 220,000 tested, 1.5% active. AID 1022, 2008;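 active = compounds that cut the protein-peptide binding signal by more than 50% relative to plate controls in a single-dose test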;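 note: His-tagged Mcl-1 with rhodamine Noxa BH3 peptide and terbium anti-His antibody; 0% = Mcl-1 plus Noxa peptide wells and 100% = peptide-only wells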
# Bim-Mcl-1 – inhibitors of Bim peptide binding to Mcl-1, primary screen, biochemical, bead-based flow cytometry, multiplex | Bim peptide-Mcl-1 binding | inhibition, % at 10 µM | AID 1009, 2008 | 190,000 tested, 0.1% active | Induced myeloid leukemia cell differentiation protein Mcl-1 (Homo sapiens), Q07820; in the data active = inhibition above about 40%;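 note: 0% = no compound tracer wells and 100% = peptide blocker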
# Bcl-xL conf – Bcl-xL inhibitors blocking Bim BH3 binding, confirmation, counter-screen for MCL1 inhibitor project, biochemical, fluorescence polarization; AID 2166, 2009; shares compounds with MCL1 BIM primary; GST-Bcl-xL / FITC-Bim BH3 peptide FP binding; inhibition, % at 10.9 µM; 1,700 tested, 54% active;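 active = inhibition above a cutoff equal to the mean inhibition of all tested compounds plus 3 SD, cut at about 30% in these data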;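 note: 0% = DMSO wells and 100% = unlabeled Bim BH3 control peptide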
# MCL1 BIM confirm – inhibitors of MCL1 binding to BIM-BH3, confirmation, biochemical, fluorescence polarization, triplicate | shares compounds with MCL1 BIM primary | GST-MCL1 / FITC-Bim-BH3 fluorescence polarization | inhibition, % at 10.9 µM | AID 2168, 2009 | 1,700 tested, 61% active;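 active = inhibition above the average of all tested compounds plus 3 SD, cut at about 40% in these data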;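 note: 0% = DMSO wells and 100% = unlabeled Bim-BH3 control peptide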
# An asterisk follows results filed as active; . = not tested or not shown; + = active, no number. Rows were chosen to be rich in hits. Some 2.3% of all compounds tested hit in one or more screens of this group.
SMILES,GLD-1 RNA inh,Mcl1 Bid PPI,MCL1 BIM primary,BCLXL inh,Mcl1-Noxa inh,Bim-Mcl-1,Bcl-xL conf,MCL1 BIM confirm
CCCCNc1c2c3c(cccc3n(C)c1=O)C(=O)c1ccccc1-2,+,-10,+,198*,-60,2,178*,+
O=C1c2cccc(O)c2C(=O)c2c(O)cc(CO)cc21,81*,.,100*,93*,.,.,81*,100*
COc1ccc2noc3c2c1C(=O)c1ccccc1-3,91*,.,117*,116*,.,.,110*,121*
O=C(OCCc1ccccc1)c1cc(O)c(O)c(O)c1,-5,.,54*,19,.,.,41*,75*
CC(Oc1ccc(F)cc1)C(=O)Nc1cccc(-c2nn[nH]n2)c1 (configuration not stated),3,.,41*,13,.,.,-4,-23
CCc1noc(C)c1C(=O)Nc1cc(S(=O)(=O)N(CC)CC)ccc1N1CCOCC1,-6,.,1,2,.,.,.,.
CCOC(=O)C1=C(CSc2nc3c(cc2C#N)CCC3)OC(N)=C(C#N)C1c1ccccc1 (configuration not stated),-68,-29,6,13,25,0,.,.
COc1ccc(C(=O)N2CCn3c(C)ccc3C2C)cc1 (configuration not stated),14,-88,49*,47*,-1,-2,12,11
CCNc1cccc2c1C(=O)N(C)C2=O,180*,2,+,177*,0,1,167*,+
CC(N=Cc1cccc(O)c1O)c1ccccc1 (configuration not stated),15,-10,66*,33*,52*,-9,32*,71*
CCn1c(N2CCN(C(=O)c3ccco3)CC2)nc2ccccc21,6,.,-1,3,.,.,.,.
CC1CC(C)CN(C(=O)Cn2nnc(-c3ccc(Br)cc3)n2)C1 (configuration not stated),4,.,-4,3,.,.,.,.
COC(=O)CCC(=O)OC1(C)C(=O)C2=CN(Cc3ccc4c(c3)OCO4)C(c3ccc(OC)cc3)=CC2=C(Br)C1=O (configuration not stated),-1,.,6,12,.,.,.,.
Cc1cccc(NC(=O)CSCC(=O)N2CCN(Cc3ccc4c(c3)OCO4)CC2)c1,4,.,7,1,.,.,.,.
O=C(CN1C(=O)C2C3CCC(C3)C2C1=O)NCc1ccco1 (configuration not stated),-3,-31,53*,6,9,4,7,9
COc1ccc(CCNCC(O)COc2ccc(OC)cc2C(C)(C)C)cc1 (configuration not stated),4,.,-5,0,.,.,.,.
CCC[C@@H](O)c1cc2cc(OC)c(OC)cc2c(=O)o1,4,.,-4,-3,.,.,.,.
CC(=O)c1cc(-c2ccccc2)n(CC(=O)N2CCN(C3CCCC3)CC2)c1C,15,-32,55*,45*,-15,-3,19,24
Cc1c2cc(O)c(=O)cc-2oc2cc(O)c(O)cc12,185*,.,.,107*,.,.,114*,.
Cc1ccc2c(c1)c(=O)c1c3n2CCN(C(=O)CCl)C3CC1 (configuration not stated),14,-1,55*,48*,22,2,30*,44*
OCC[C@@H]1C[C@H](O)[C@@H](O)[C@]2(OCCc3ccccc32)O1,0,.,-3,2,.,.,.,.
O=C1C(=Cc2cccn2-c2ccc(O)cc2)C(=O)c2ccccc21,61*,70*,199*,169*,1,1,152*,190*
Cc1ccc2nc(NC(=O)c3cc(-c4ccco4)nc4ccccc34)sc2c1,2,53*,1,2,42,0,.,.
O=C(C1CC(=O)N(c2ccc3c(c2)OCCO3)C1)N1CCCC(C(F)(F)F)C1 (configuration not stated),0,.,-14,-4,.,.,.,.
CCOC(=O)c1c(S(=O)(=O)NCC(=O)Nc2cccc(C)c2)c(C)n(C)c1C,3,.,1,8,.,.,.,.
SMILES,GLD-1 RNA inh,Mcl1 Bid PPI,MCL1 BIM primary,BCLXL inh,Mcl1-Noxa inh,Bim-Mcl-1,Bcl-xL conf,MCL1 BIM confirm
O=C(NCCS(=O)(=O)NC1CCCC1)c1ccccc1,2,.,-8,-1,.,.,.,.
CCOC(=O)c1c(C)oc2c1C(=O)c1ccccc1C2=O,-3,-19,4,7,20,0,.,.
COc1cc(C(=S)N2CCN(c3ccccc3Cl)CC2)cc(O)c1O,14,-54,58*,25,60*,-8,34*,71*
O=c1oc(CCO)cc2ccc(Br)cc12,2,.,.,.,.,.,.,.
CC(C)CCN1C(=O)c2cccc3c(N)ccc(c23)C1=O,185*,.,+,173*,.,.,145*,164*
CN1CCC2(CC1)C1CN(C)CC=C1C(C#N)=C(N)C2(C#N)C#N (configuration not stated),20,-24,140*,120*,-8,-1,117*,146*
NC(=O)c1ccsc1N,119*,-17,189*,177*,24,0,11,2
CN(C)c1ccc2nc3c(=O)[nH]c(=O)nc-3n(CC(O)C(O)C(O)CO)c2c1 (configuration not stated),163*,.,+,190*,.,.,150*,174*
c1cc(-c2nnc3n2CCCCC3)ccn1,-6,-11,84*,-5,9,-1,10,10
COC(=O)COc1ccc(C2Nc3c(Cl)ccc(C(=O)O)c3C3C=CCC32)cc1 (configuration not stated),16,-4,53*,43*,18,-6,34*,32
C=CCOc1ccccc1CN(C(=O)CCl)c1ccc2c(c1)OCO2,-1,.,5,7,.,.,.,.
COc1cc(/C=C/C(=O)CC(=O)/C=C/c2ccc(O)c(OC)c2)ccc1O,-108,1,57*,18,51*,12,5,-24

# Source: PubChem (several laboratories)
